# From PubChem
# RECQ1 helicase: qHTS Assay for Inhibitors of RecQ-Like Dna Helicase 1 (RECQ1); Potency, µM (top dose mostly 57.3 µM), for the others: top-dose activity, negative = inhibition, most hits filed as inhibitors; RECQ1 DNA unwinding, red fluorescence kinetic read; ATP-dependent DNA helicase Q1 (Homo sapiens), P46063; actives 0.54% (n = 240,000);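 note: plate controls were vehicle for no effect and no enzyme for full effect; nearly all actives have a fitted effect of over 30% in size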
#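 50 nM RECQ1T1 preincubated 15 min with compound in Tris pH 8.0 buffer with MgCl2, DTT, Tween-20 and 2.5 ug/ml poly(dI-dC); started with 200 nM TAMRA/BHQ-2 forked duplex and 2 mM ATP. Unwinding read as fluorescence (525/598 nm), two reads 2 h apart.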
# APE1 inh: qHTS Assay for Inhibitors of the Human Apurinic/apyrimidinic Endonuclease 1 (APE1) | Potency, µM (series often up to 65.8 µM), for the others: top-dose activity change, negative = inhibition, most hits filed as inhibitors | DNA repair nuclease/redox regulator APEX1 (Homo sapiens), P27695 | recombinant APE1, TAMRA/BHQ-2 abasic DNA cleavage fluorescence | actives 0.35% (n = 350,000);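 note: plate controls were vehicle for no effect and reference inhibitor for full effect; nearly all actives have a fitted effect of over 55% in size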
#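 Enzyme (0.75 nM final) and test compound are incubated 15 min at room temperature before adding 50 nM quenched THF abasic-site duplex. Cleavage dequenches TAMRA, followed at 525/598 nm over three reads one minute apart.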
# FEN1 inhibitor: qHTS Assay for the Inhibitors of Human Flap endonuclease 1 (FEN1); P39748; Recombinant FEN1 flap cleavage, fluorescence, 15 min; actives 0.35% (n = 390,000); Potency, µM (highest dose often 114 µM), for the others: at the highest dose activity change, negative = inhibition, hits mostly inhibitors; note: nearly all actives have a fitted effect of over 65% in size
#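 Nuclease activity of 10 nM FEN1 was measured after 15 min of room-temperature exposure to titrated compounds, by adding 50 nM flap substrate and reading plates at 0 and 15 min.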
# L3MBTL1 block: qHTS Assay for the Inhibitors of L3MBTL1 | Lethal(3)malignant brain tumor-like protein 1 (Homo sapiens), Q9Y468 | AlphaScreen L3MBTL1–H3K9me1 peptide binding | Potency, µM (series often up to 57.1 µM), for the others: at the highest dose activity, negative = inhibition, actives largely listed as inhibitors | actives 0.66% (n = 230,000) | AID 485360, 2010; note: nearly all actives have a fitted effect of over 60% in size
#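 AlphaScreen assay: L3MBTL1 (50 nM final) was preincubated 30 min at room temperature with biotinylated H3(1-15)K9me1 peptide (75 nM final), then 30 min with library compounds; streptavidin donor and nickel chelate acceptor beads (10 ug/mL final) added, 30 min dark.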
# WRN inhibitor: qHTS for Inhibitors of WRN Helicase | Bifunctional 3'-5' exonuclease/ATP-dependent helicase WRN (Homo sapiens), Q14191 | WRN helicase unwinding, fluorescent forked duplex, kinetic | Potency, µM (highest dose often 114 µM), for inactives: at the highest dose activity change, negative = inhibition, most hits filed as inhibitors | actives 0.46% (n = 360,000) | AID 651768, 2012; note: nearly all actives have a fitted effect of over 55% in size
#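 Primary qHTS, 1536-well format. 20 nM WRN + compound, 15 min RT; start with 100 nM forked fluorophore/quencher duplex, 2 mM ATP (final); kinetic read ex 525/em 598 nm.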
# BLM inh: qHTS Assay for Inhibitors of Bloom's syndrome helicase (BLM) | recombinant BLM DNA unwinding, fluorescence dequenching | Potency, µM (series often up to 56.1 µM), for the others: at the highest dose activity change, negative = inhibition, actives largely listed as inhibitors | actives 0.2% (n = 350,000);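 note: plate controls were vehicle for no effect and no enzyme for full effect; nearly all actives have a fitted effect of over 35% in size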
# * hit, by the source's call; i = inactive; ? = inconclusive; · = no result given; [ ] = remark or other dose. An excerpt weighted towards active compounds, which were near 1% of everything screened. Calls come from the whole dose curve; as a rule, active = well fitted curve in the direction sought with a large enough effect; inconclusive = small, poorly fitted or top-dose-only effect, or another doubt; inactive = no such curve, though single readings can be large; an effect the other way counts as inactive or inconclusive. Unless noted, % is set by controls: 0 for no effect and ±100 for the full control effect; potency is the fitted concentration of half-maximal effect.
SMILES,RECQ1 helicase,APE1 inh,FEN1 inhibitor,L3MBTL1 block,WRN inhibitor,BLM inh
NC(=S)n1[nH]c(-c2ccc([N+](=O)[O-])cc2)c(N=Nc2ccccc2[N+](=O)[O-])c1=O,i,13.4%,7.7%,5.5%,-21.1%[11.6 µM],-6.2%
CCOc1ccc2c(c1)C(NC(C)=O)C(=O)N2CCN1CCOCC1 (stereo not given),·,-9.5%,39.8µM*,·,9.6%,-6.0%
Cc1ccc(CNC(=O)CCS(=O)(=O)c2ccc(Cl)cc2)cc1,2.6%,2.0%,2.4%,-2.6%,-14.1%,-0.4%
CN(C)c1ccc(/C=C/c2cc[n+](C)cc2)cc1,12.0%,-5.5%,?,·,79.4µM*,-6.8%
CCS(=O)(=O)c1c([N+](=O)[O-])ncn1C,2.2%,-2.4%,-2.1%,3.4%,-3.4%,?
CSc1sccc1/C=C(/C#N)C(=O)c1ccco1,·,29.6%,?,·,50.1µM*,-6.1%
COc1cccc(C(=O)NC2=NC(c3ccccc3F)CC(=O)N2)c1 (stereo not given),·,·,20.1%,·,·,-5.7%
O=C(NCCO)c1ccc2nc(-c3ccco3)c(-c3ccco3)nc2c1,-28.1%,?,44.7µM*,·,11.2µM*,-26.7%
C[C@@H]1CN(Cc2nnnn2CC(=O)NCCCn2cccn2)C[C@H](C)O1,·,·,·,·,0.6%,·
O=C(O)c1ccc(/C=C2\SC(=S)N(Nc3ccccc3)C2=O)cc1,-0.5%,-5.6%,-5.4%,-17.8%,1.3%[11.6 µM],0.7%
Cc1ccc(C(=O)O)cc1-c1ccc(C=C2C(=O)c3ccccc3C2=O)o1,-10.4%,-7.0%,?,25.1µM*,-33.0%[11.6 µM],4.5%
O=C(/C=C1\NC2(CCCC2)Cc2ccccc21)C(=O)N/N=C/c1ccc(O)c(O)c1,0.9%,3.4%,-31.1%,14.1µM*,?,-1.4%
CCOc1ccc(N=Nc2cc(C(C)C)ccc2O)cc1,-7.7%,0.3%,-4.0%,28.2µM*,-2.4%,0.1%
OC[C@@H]1[C@@H](c2ccccc2)C(c2cccc(Cl)c2)=NN1c1ccccc1,31.6µM*,-13.2%,-17.5%,90.2%,-7.5%,-11.0%[75.6 µM]
C[C@H]1CN([C@@H](C)CO)S(=O)(=O)c2ccc(Br)cc2O[C@H]1CN(C)C(=O)Cc1ccncc1,·,·,·,·,-2.2%,·
NC(=O)C(=CNc1nc(-c2ccc(Cl)c(Cl)c2)cs1)C(N)=O,3.55µM*,0.631µM*,·,-44.3%,·,?
CCOC(=O)C1=C(c2ccccc2)N=c2sc(=Cc3cc(OC)c(OC)c(OC)c3)c(=O)n2C1c1cccs1 (stereo not given),·,·,·,·,0.7%,·
COc1ccc(CNc2ncnc3c2[nH]c2ccccc23)cc1,-17.4%,-3.5%,?,-18.8%,-30.5%,-29.5%
CC(C)(C)c1cccc(C2(O)C(=O)c3ccccc3C2=O)c1O,i,-7.8%,-18.2%,-4.6%,-11.7%,-4.2%
O=c1c2cc(F)ccc2sn1-c1ccccc1,·,39.2%,79.4µM*,-4.5%,-5.0%,·
Cc1noc(C)c1S(=O)(=O)N(C)C[C@H]1OCc2cnnn2CCCC(=O)N([C@H](C)CO)C[C@H]1C,·,·,·,·,1.9%,·
C=C1Nc2ccccc2C(=O)N1c1ccc(C(=O)N2CCN(C(=O)c3ccco3)CC2)cc1,·,·,-1.6%,·,·,·
C=C1[C@@H](O)CN(Cc2ccc(OC)cc2)S1(=O)=O,·,·,-1.0%,·,·,·
O=C1/C(=C\c2cc(Cl)c(O)c(Cl)c2)SC(=S)N1Cc1ccccc1,·,?,50.1µM*,·,11.2µM*,?
Cc1cc(C)c2c(c1)NC(C(=O)O)C1CC=CC21 (stereo not given),·,-16.7%,44.7µM*,5.01µM*,50.1µM*,-6.8%
O=C(O)/C=C\C(=O)Nc1ccc(Oc2ccccc2)cc1,-1.4%,-3.0%,-2.0%,-0.3%,1.0%,1.5%
CCCCCCCCCCCCCCCC(=O)OC[C@H](O)[C@H]1OC(=O)C(O)=C1O,·,8.91µM*,·,·,·,·
N#C/C(=C\c1c[nH]c2ccccc12)C(=O)c1ccc(O)c(O)c1,11.2µM*,?,3.36µM*,·,·,·
